The text below walks through data of PubChem BioAssay (NCATS).

Several values for one entry are separate records, joined by “and”; a condition that tells them apart may be missing. Equal values may be shown once. Unmarked numbers belong to inactive results. Inconclusive results are not listed. Activity calls are given as the source filed them. Unless noted, calls follow the shape of the dose curve; as a rule, active = well fitted curve in either direction with a large enough effect (not every such curve was filed as active); inconclusive = small, poorly fitted or top-dose-only effect, or another doubt; inactive = flat fitted curve, though single readings scatter. A value given as a limit tells only on which side of the number the result lay.

Assay [1] is described as follows: AP1 Signaling Pathway (AID 357).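 Also: ME-180 reporter cells stimulated with EGF at its EC50 level; % is scaled to controls: 0 for no effect and ±100 for the full control effect.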 Particulars: ME-180 AP-1-bla reporter, EGF-induced, beta-lactamase ratio, 5 h; at 7.69 µM (top of the series) unless noted. A digest of the protocol: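 In this screen, ME-180 cells in Opti-MEM with 0.5% dialyzed FBS received EC50 EGF and compound titrations for 5 h. AP-1 reporter beta-lactamase was detected via CCF4 ratio, giving AC50 for positive and negative modulators.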

Assay [2] deals with Cytochrome P450 1A2 (Homo sapiens) (UniProt P05177). Kind of assay: p450-cyp1a2 (AID 410; calls by dose curve; also: potency is read from the fitted curve at half-maximal effect;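 as to activity change, negative = inhibition: -100% = full effect of reference inhibitor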). The procedure, abridged:
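Luminescent demethylation readout: Luciferin-ME (100uM, equal to Km) turned over by 20nM CYP1A2 for 60 min at room temperature after NADPH regeneration addition, following 10 min compound preincubation. Normalization used 57 uM furafylline as full inhibition.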

Assay [3] in a line: NFAT Signaling Pathway (AID 444).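 Also: carbachol stimulus at about its EC50 of 1 µM final; % is scaled to controls: 0 for no effect and ±100 for the full control effect.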 Particulars: Jurkat NFAT-bla M1, carbachol, beta-lactamase ratio, 5 h; at 7.69 µM (top of the series) unless noted. The procedure, abridged: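 Read-out: CCF4 FRET ratio (460 nm/530 nm) after 1 h RT dye loading, used for %activity and AC50 from titration series. Cells: Jurkat NFAT-β-lactamase/M1 line, treated with compound plus 1 uM carbachol for 5 h, 37 °C.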

Assay [4] is described as follows: Stat Signaling Pathway (AID 446).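 Also: ME-180 cervical cancer cells given 40 pM IL-6 alongside compound; SIE-controlled beta-lactamase reporter measured as 460/530 nm FRET emission ratio; % is scaled to controls: 0 for no effect and ±100 for the full control effect.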 Particulars: ME-180 (cervical carcinoma) SIE beta-lactamase reporter, IL-6 stimulated, 5 h; at 7.69 µM (top of the series) unless noted. The procedure, abridged: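 Emission at 460 and 530 nm (excitation 405 nm) reports SIE-controlled beta-lactamase in ME-180 cells. Cells received compound with 40 pM IL-6 for 5 hrs at 37 C; data scaled between 300 pM IL-6 and 125 nM JAK-inhibitor controls.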

Assay [5] deals with Glucocorticoid receptor (Homo sapiens) (UniProt P04150). Kind of assay: GR-GFP Redistribution (AID 450;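 active = compounds whose dose series gives a full or clear partial fitted curve of increased nuclear translocation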; also: potency is read from the fitted curve at half-maximal effect). The conditions noted are these: U2OS GR-GFP nuclear translocation, laser cytometry, 2 h.
For assay [6], the target named is 3',5'-cyclic-AMP phosphodiesterase 4B (Homo sapiens) (UniProt Q07343). Kind of assay: qHTS Assay for Inhibitors of PDE-IV (AID 607; active = well fitted activation curve with a large enough effect in the main read-out, with a control signal flat, not every such curve was filed as active; also: % of control where 0% means no effect). The procedure, abridged:
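The readout is membrane depolarisation from a cAMP-sensing CNG channel, detected with a potential dye at ex 535/em 590. Cells were HEK293-derived (endogenous PDE-IV) at 1000 cells/well, titrated up to 22.9 uM final.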

Assay [7] addresses Guanine nucleotide-binding protein G(i) subunit alpha-1 (Homo sapiens) (UniProt P63096). Kind of assay: qHTS Assay for Inhibitors of RGS12 GoLoco Motif Activity (Green Fluorophore) (AID 879; active = well fitted curve in the direction sought with a large enough effect; an effect the other way counts as inactive or inconclusive;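 also: 0% = labeled peptide with Gαi1 and full inhibition = labeled peptide alone without protein; negative values mean loss of peptide binding seen as reduced polarization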). The procedure, abridged:
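A drop in FITC polarization marked displacement of the FITC-tagged RGS12 GoLoco peptide (10 nM) from Gαi1 (50 nM). Compounds were incubated 10 min at room temperature in Tris pH 7.5 buffer containing 150 mM NaCl, 0.1 mM GDP and 0.05% NP40; unlabeled peptide titration served as control.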
For orientation: In qHTS, concentration-response curves come from the screen itself.

Assay [8] in a line: qHTS Assay for Identification of Small Molecule Agonists for Thrombopoietin (TPO) Signaling Pathway (AID 917; active = well fitted curve in the direction sought with a large enough effect; an effect the other way counts as inactive or inconclusive; also: % is scaled to controls: 0 for no effect and ±100 for the full control effect). A digest of the protocol: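 Human TPO receptor–transfected Ba/F3 cells (murine, IL-3-dependent) in IL-3-deficient medium; compounds plus TPO at EC50, 26 pM final; 24 hrs, 37 C; GpIIb-luciferase luminescence after 10 min RT detection.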
For assay [9], the target named is Pyruvate kinase (Leishmania mexicana) (UniProt Q27686). Kind of assay: qHTS Validation Assay for Inhibitors of Leishmania Mexicana Pyruvate Kinase (AID 945; active = well fitted curve in the direction sought with a large enough effect; an effect the other way counts as inactive or inconclusive;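 also: 0% = DMSO only neutral control wells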). A digest of the protocol:
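An endpoint luciferase assay: 0.2 nM LmPYK E451W turns over 0.5 mM PEP with 0.1 mM ADP for 1 h at room temperature, pH 7.2, before PKLight addition. Values are normalized to DMSO-only wells.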

Assay [10] deals with Pyruvate kinase PKM (Homo sapiens) (UniProt P14618). Kind of assay: qHTS Assay for Activators of Human Muscle Pyruvate Kinase (AID 954; active = well fitted curve in the direction sought with a large enough effect, not every such curve was filed as active;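 also: 0% = uninhibited enzyme and -100% = no enzyme or full thiadiazolimine inhibition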). The procedure, abridged:
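PKM2, human, >95% pure, 0.1 nM; PEP 0.5 mM (Km), ADP 0.1 mM; 50 mM imidazole pH 7.2, 50 mM KCl, 0.01% Tween 20, 0.05% BSA; 1 h RT; luciferase luminescence readout.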

In assay [11] the target is Alpha-galactosidase A (Homo sapiens) (UniProt P06280). Kind of assay: Counterscreen for Glucocerebrosidase Inhibitors: qHTS Assay for Human alpha-Galactosidase at pH 4.5 (AID 992; active = well fitted curve in the direction sought with a large enough effect; an effect the other way counts as inactive or inconclusive; also: 0% is about no effect). A digest of the protocol: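 Fluorogenic 4-MU alpha-D-galactoside (80 uM) hydrolysis, 2 nM enzyme, pH 4.5 citrate buffer + 0.005% Tween-20; 20 min RT; NaOH/glycine pH 10 stop; Ex365/Em440. Compounds titrated 0.7 nM–77 uM; Hill-equation AC50.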
(A counterscreen serves to expose hits that act by an unwanted route or on another target.)

For assay [12], the target named is alpha-glucosidase (Oryza sativa, rice) (UniProt Q653V4). Kind of assay: Counterscreen for Glucocerebrosidase Inhibitors: qHTS Assay for Rice alpha-Glucosidase at pH 5.0 (AID 997; active = well fitted curve in the direction sought with a large enough effect; an effect the other way counts as inactive or inconclusive;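 also: 0% = full activity with enzyme and -100% = basal without enzyme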). A digest of the protocol: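 Endpoint fluorogenic assay at pH 5.0: compounds (0.7 nM to 77 uM) titrated against 4 nM rice enzyme and 400 uM 4-MU-alpha-glucoside for 20 min at room temperature; NaOH/glycine stop, read ex 365/em 440 nm, Hill-fitted AC50.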

Assay [13] deals with Alpha-galactosidase (Coffea arabica) (UniProt Q42656). Kind of assay: Counterscreen for Glucocerebrosidase Inhibitors: qHTS Assay for Coffee Bean alpha-Galactosidase at pH 5.9 (AID 998; active = well fitted curve in the direction sought with a large enough effect; an effect the other way counts as inactive or inconclusive;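 also: plate controls were uninhibited enzyme for no effect and no-enzyme basal signal for full effect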). The procedure, abridged:
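Fluorogenic 4-MU substrate hydrolysis, 80 uM substrate and 2 nM coffee bean alpha-galactosidase, pH 5.9 citrate buffer, 20 min at room temperature, then NaOH/glycine stop. Titration 0.7 nM–77 uM, normalized to no-enzyme and enzyme controls, AC50 via Hill equation.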

For assay [14], the target named is Glucocorticoid receptor (Homo sapiens) (UniProt P04150). Kind of assay: GR-EFC Redistribution (AID 451; calls by dose curve; also: potency is read from the fitted curve at half-maximal effect). The conditions noted are these: CHO-K1 GR-EFC translocation, beta-gal luminescence, 2 h. A digest of the protocol:
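Translocation of GR-ED fusion to nuclear EA restores b-gal, read by luminescence after 1 h room-temperature detection. Engineered CHO-K1 biosensor cells, 1,000/well, exposed 2 h at 37 C to titrations up to 46 uM final.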

Assay [15] deals with Mitogen-activated protein kinase 10 (Mus musculus) (UniProt Q61831). Kind of assay: JNK3 AlphaScreen Assay (AID 530). A digest of the protocol: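 qHTS titrations with 15 min compound pre-incubation before adding ATP (10 uM final). Read-out: AlphaScreen of Ser73-phosphorylated biotin-GST-cJun using HepG2 lysate JNK3 activated by IL-1β and TNFα.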
In general terms: Alpha assays give light when donor and acceptor beads are brought close together.

For assay [16], the target named is Cytochrome P450 2D6 (Homo sapiens) (UniProt P10635). Kind of assay: qHTS Assay for Inhibitors and Substrates of Cytochrome P450 2D6 (AID 891; active = well fitted curve in the direction sought with a large enough effect; an effect the other way counts as inactive or inconclusive; also: potency is read from the fitted curve at half-maximal effect; nearly all actives have a fitted effect of over 60% in size). A digest of the protocol:
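Luminescent read-out of luciferin formed by 5 nM human CYP2D6 demethylating 30 uM Luciferin-ME EGE (Km level) over 60 min at room temperature after NADPH regeneration addition. Data normalized to full inhibition by 1.43 uM quinidine.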

The target of assay [17] is Cytochrome P450 2C19 (Homo sapiens) (UniProt P33261). Kind of assay: qHTS Assay for Inhibitors and Substrates of Cytochrome P450 2C19 (AID 899; active = well fitted curve in the direction sought with a large enough effect; an effect the other way counts as inactive or inconclusive; also: % is scaled to controls: 0 for no effect and ±100 for the full control effect; nearly all actives have a fitted effect of over 60% in size). A digest of the protocol:
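Reactions contain 5nM enzyme, 10uM Luciferin-H EGE (KM) and 50mM KPO4; compound preincubates 10 min at 37C, NADPH regeneration starts turnover for 60 min. Luminescence after detection reagent gives activity.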

Cytochrome P450 1A2 (Homo sapiens), sequence (P05177 whole entry, looked up): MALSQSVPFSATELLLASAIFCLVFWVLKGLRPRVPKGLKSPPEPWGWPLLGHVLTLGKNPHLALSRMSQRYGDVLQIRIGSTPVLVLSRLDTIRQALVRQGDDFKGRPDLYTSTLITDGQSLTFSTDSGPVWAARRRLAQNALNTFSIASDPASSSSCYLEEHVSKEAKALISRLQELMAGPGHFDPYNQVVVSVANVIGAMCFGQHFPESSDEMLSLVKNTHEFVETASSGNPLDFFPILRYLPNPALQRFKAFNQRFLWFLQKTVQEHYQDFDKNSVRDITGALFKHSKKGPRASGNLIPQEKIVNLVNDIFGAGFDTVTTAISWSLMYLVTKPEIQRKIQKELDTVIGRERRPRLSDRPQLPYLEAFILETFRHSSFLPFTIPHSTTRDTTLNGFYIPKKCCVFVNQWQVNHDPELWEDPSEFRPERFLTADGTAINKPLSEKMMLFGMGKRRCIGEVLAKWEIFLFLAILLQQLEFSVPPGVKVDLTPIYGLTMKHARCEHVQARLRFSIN
Glucocorticoid receptor (Homo sapiens), sequence (P04150 whole entry, looked up, the tested form may be a part): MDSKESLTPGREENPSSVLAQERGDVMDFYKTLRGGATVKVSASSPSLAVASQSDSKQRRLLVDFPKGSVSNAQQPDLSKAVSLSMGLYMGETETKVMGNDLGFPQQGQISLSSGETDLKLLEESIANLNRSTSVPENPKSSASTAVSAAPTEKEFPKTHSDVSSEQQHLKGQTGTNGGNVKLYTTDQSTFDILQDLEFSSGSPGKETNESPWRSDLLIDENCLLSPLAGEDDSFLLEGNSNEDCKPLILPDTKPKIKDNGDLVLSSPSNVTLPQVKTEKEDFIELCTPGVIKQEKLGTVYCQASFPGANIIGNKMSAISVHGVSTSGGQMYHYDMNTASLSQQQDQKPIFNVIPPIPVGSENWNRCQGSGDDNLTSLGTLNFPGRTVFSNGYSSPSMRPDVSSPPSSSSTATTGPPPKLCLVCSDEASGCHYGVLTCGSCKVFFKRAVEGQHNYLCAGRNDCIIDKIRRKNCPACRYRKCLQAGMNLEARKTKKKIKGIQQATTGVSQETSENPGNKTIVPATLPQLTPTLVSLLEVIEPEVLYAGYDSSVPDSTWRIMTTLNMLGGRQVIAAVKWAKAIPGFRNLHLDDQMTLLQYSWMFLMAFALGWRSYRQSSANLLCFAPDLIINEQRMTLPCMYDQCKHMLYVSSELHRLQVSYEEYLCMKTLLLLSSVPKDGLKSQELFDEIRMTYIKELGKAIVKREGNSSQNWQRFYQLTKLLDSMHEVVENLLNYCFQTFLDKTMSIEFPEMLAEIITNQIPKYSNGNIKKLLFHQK
3',5'-cyclic-AMP phosphodiesterase 4B (Homo sapiens), sequence (Q07343 whole entry, looked up): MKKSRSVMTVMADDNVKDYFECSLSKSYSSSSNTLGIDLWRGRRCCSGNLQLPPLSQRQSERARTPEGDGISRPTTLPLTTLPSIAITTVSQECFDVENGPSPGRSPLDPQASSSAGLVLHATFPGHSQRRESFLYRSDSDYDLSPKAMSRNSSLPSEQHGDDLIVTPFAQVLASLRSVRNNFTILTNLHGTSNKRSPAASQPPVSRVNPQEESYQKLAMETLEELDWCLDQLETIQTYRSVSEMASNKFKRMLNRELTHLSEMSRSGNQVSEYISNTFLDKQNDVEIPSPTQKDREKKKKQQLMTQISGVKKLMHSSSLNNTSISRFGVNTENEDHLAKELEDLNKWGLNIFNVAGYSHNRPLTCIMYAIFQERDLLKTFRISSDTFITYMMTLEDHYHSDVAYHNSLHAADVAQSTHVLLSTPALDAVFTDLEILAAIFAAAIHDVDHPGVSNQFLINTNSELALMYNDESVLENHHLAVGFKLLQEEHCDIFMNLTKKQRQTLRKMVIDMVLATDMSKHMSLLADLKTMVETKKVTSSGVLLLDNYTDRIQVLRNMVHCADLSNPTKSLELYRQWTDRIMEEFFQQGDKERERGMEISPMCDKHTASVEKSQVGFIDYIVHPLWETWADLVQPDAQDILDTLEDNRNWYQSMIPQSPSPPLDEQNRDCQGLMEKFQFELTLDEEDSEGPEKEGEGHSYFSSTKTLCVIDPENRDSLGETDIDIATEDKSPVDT
Pyruvate kinase (Leishmania mexicana), sequence (Q27686 2-499 E452W): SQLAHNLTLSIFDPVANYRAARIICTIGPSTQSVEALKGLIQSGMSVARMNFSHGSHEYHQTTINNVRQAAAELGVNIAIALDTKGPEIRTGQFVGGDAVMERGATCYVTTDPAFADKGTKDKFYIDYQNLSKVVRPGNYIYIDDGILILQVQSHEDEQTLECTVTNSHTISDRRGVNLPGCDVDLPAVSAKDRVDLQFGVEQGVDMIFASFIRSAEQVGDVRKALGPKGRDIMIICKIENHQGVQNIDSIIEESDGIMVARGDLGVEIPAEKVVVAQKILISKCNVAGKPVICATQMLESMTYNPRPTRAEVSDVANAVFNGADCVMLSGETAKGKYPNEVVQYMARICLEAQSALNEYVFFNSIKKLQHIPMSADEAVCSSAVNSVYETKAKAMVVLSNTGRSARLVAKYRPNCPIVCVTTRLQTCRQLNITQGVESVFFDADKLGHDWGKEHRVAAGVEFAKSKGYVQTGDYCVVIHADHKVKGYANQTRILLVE
Alpha-galactosidase (Coffea arabica), sequence (Q42656 whole entry, looked up): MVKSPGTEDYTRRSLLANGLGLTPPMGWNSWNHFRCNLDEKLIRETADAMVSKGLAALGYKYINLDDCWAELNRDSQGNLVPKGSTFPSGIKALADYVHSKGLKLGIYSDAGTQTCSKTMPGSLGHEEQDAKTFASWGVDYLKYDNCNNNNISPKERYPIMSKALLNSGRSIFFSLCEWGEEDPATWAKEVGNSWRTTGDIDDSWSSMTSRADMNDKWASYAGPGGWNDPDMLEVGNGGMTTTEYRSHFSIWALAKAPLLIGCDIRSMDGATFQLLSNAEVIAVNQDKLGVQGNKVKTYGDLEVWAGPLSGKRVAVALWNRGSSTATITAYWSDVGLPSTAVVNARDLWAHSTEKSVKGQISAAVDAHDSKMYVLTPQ
Alpha-galactosidase A (Homo sapiens), sequence (P06280 whole entry, looked up): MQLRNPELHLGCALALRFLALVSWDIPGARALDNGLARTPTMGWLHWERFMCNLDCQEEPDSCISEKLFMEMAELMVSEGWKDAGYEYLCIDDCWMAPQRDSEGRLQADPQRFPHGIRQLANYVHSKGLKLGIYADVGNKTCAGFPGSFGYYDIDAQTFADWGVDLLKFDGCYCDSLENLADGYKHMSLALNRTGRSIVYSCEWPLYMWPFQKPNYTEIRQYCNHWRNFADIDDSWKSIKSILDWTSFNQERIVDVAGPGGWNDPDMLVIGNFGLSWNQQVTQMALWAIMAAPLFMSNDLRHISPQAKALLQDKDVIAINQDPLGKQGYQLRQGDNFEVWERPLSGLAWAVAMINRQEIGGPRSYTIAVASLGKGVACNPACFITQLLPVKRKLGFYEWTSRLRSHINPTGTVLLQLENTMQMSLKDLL
Pyruvate kinase PKM (Homo sapiens), sequence (P14618 whole entry, looked up): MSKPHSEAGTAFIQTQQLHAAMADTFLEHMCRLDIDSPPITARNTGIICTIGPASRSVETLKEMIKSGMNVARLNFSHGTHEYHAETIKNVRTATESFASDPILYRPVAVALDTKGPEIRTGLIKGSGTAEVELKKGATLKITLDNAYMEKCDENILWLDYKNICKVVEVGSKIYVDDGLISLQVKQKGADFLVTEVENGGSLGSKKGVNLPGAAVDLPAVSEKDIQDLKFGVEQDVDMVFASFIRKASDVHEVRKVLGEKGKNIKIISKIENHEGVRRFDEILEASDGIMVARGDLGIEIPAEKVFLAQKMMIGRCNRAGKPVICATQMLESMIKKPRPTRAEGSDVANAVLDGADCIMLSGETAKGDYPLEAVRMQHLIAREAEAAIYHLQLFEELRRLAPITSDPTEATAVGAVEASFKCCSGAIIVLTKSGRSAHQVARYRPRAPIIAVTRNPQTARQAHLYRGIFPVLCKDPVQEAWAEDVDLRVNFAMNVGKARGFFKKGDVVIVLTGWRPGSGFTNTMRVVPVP
Guanine nucleotide-binding protein G(i) subunit alpha-1 (Homo sapiens), sequence (P63096 whole entry, looked up): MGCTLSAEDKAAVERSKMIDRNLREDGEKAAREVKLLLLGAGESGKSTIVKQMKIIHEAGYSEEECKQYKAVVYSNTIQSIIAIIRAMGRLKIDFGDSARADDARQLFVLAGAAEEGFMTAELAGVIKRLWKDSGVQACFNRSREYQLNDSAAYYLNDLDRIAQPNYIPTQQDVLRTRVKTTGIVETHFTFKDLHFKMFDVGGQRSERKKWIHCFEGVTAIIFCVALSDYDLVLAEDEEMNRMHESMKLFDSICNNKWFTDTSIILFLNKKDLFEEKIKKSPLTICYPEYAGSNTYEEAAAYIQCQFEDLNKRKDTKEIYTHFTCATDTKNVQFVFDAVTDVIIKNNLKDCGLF
Cytochrome P450 2C19 (Homo sapiens), sequence (P33261 whole entry, looked up): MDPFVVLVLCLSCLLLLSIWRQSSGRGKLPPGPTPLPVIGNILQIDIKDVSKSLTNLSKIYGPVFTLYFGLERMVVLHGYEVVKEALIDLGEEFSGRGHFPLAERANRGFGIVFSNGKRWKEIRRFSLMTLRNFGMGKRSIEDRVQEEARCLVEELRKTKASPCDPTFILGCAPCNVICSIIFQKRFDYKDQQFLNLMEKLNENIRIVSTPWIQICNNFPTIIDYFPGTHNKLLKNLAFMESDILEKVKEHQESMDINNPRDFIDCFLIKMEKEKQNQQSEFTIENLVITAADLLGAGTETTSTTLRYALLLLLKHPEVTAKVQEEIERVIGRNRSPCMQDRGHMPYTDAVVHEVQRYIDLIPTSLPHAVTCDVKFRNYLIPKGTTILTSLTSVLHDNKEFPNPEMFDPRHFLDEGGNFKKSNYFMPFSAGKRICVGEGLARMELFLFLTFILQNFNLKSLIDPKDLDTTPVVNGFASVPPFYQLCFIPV

As for `C[N+]1(C)CCc2cc3c(cc2[C@@H]1[C@@H]1OC(=O)c2c1ccc1c2OCO1)OCO3`, the values for the activity change, negative = inhibition in assay [1] and in assay [3] were -3.72% [at 38 µM] and -11.8% [at 38 µM], respectively. The Potency entry in assay [2] was “inactive”. Further, the activity, negative = inhibition in assay [4] was 13.3% [at 38 µM]. Besides, the Potency in [5] is over 46 µM. Besides, the compound was called inactive in assay [6], in assay [7], in assay [8], in assay [9], in assay [10] and in [11]. The outcome in assay [12] and in assay [13] was inactive.

Take `Nc1ccccc1O.O.O=C(O)[C@H]1[O][Sb][O][C@H]1C(=O)O`: the activity change, negative = inhibition in [2] was -23.1% [at 2.29 µM]; in [3], -17.5%; in [15], -2.79% [at 11.4 µM]. Besides, the activity, negative = inhibition in assay [4] was 8.88%. Moreover, the values for the Potency in assay [5] and in assay [14] were over 46 µM and over 9.22 µM, respectively. In addition, the compound was classed as inactive in [6].

With `c1cncc(CNCCN2CCNCC2)c1`, the activity change, negative = inhibition is 5.14% in assay [1] and 1.33% [at 11.4 µM] in assay [15]. Moreover, in [2], the Potency result is “inactive”. The Potency in assay [5] was over 46 µM; in [14] it was over 9.22 µM. The result in [6] was inactive.

On to `O=C(O)[C@@H]1[C@H](C(=O)O)[C@]2(Cl)C(Cl)=C(Cl)[C@@]1(Cl)C2(Cl)Cl`, for which, in [2], the Potency result is “inactive”. Besides, the values for the activity change, negative = inhibition in assay [3] and in assay [15] were 11.1% and 0.126% [at 11.4 µM], respectively. Also, in [4], the activity, negative = inhibition is 3.47%. In addition, the results for the Potency in assay [5] and in assay [14] were over 46 µM and over 9.22 µM, respectively. Moreover, the compound was called inactive in [6].

Take `O=C(O)[C@H](Cc1cnc[nH]1)N1C(=O)c2ccccc2C1=O`: the activity change, negative = inhibition in assay [1] is -8.47%; in [3], 7.47%; in [15] it was 41.7% [at 11.4 µM]. Further, the activity, negative = inhibition in assay [4] was 4.43%. Also, the Potency was over 46 µM in assay [5] and over 9.22 µM in [14]. In addition, in assay [6], the outcome was inactive.

Turning to `N=C(N)SCc1ccc(Cl)c2ccccc12` (tested in a mixture with another compound), the activity change, negative = inhibition is 6.29% and 5.72% in assay [1]; -1.16% in [3]; 3.26% [at 11.4 µM] and 4.92% [at 11.4 µM] in [15]. The Potency in [2] was 251 nM (active) and 158 nM (active); in assay [16] it was 3.16 µM (active). Besides, the activity, negative = inhibition in assay [4] is -8.84% and -10.7%. The compound was classed as inactive in assay [6].

In the case of `CCn1cnc2c(Nc3cccc(Cl)c3)nc(N[C@@H]3CCCC[C@H]3N)nc21`, the activity change, negative = inhibition was -111% [at 38 µM] (active) in assay [1] and -119% [at 38 µM] (active) in [3]. Besides, the Potency in assay [2] was 15.8 µM (active); in assay [5], over 46 µM. For the same compound, the activity, negative = inhibition in [4] was -30.2% [at 38 µM] (active). Also, the Potency result in assay [15] and in [17] was “inactive” each time. Further, the compound was called inactive in assay [6], in assay [7], in [9], in assay [10], in assay [11] and in assay [12]. Besides, the compound was classed as inactive in [13].

`C[C@@]12Cc3cnc(-c4ccccc4)nc3C[C@@H]1CC[C@@H]1[C@H]3CC[C@@](C)(O)[C@]3(C)CC[C@@H]12`: the activity change, negative = inhibition is 5.09% in assay [1], -13.1% in assay [3] and 3.79% [at 11.4 µM] in assay [15]. For the same compound, the activity, negative = inhibition in assay [4] was 1.77%. In addition, the Potency was over 46 µM in assay [5] and over 9.22 µM in assay [14]. In [6], the result was inactive.
